Assay outcomes as filed in PubChem.
Pf growth 48h – Primary qHTS for delayed death inhibitors of the malarial parasite plastid, 48 hour incubation; P. falciparum luciferase growth in erythrocytes, 48 h; AID 504832, 2011; 310,000 tested, 5.9% active; Potency, µM (highest dose often 28.7 µM), actives largely listed as inhibitors
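First compound was added to culture medium, then infected red cells at 0.1% parasitemia and 2% hematocrit (final). After incubation at 37 C under 5% CO2, luciferase detection reagent was dispensed and light output recorded.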
Shiga toxin inh – A qHTS for Small Molecule Inhibitors of Shiga Toxin. Vero cells, Shiga toxin protein synthesis inhibition reporter. inhibition, % at 38.7 µM. 290,000 tested, 9.2% active; in the data active = inhibition mostly above about 28%, no sharp cut-off; inactive = mostly below about 43%
Pf growth 96h – Primary qHTS for delayed death inhibitors of the malarial parasite plastid, 96 hour incubation. P. falciparum luciferase reporter growth, 96 h. 320,000 tested, 6.9% active. AID 504834, 2011. Potency, µM (doses to about 28.7 µM), usual class: inhibitors
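Luminescence readout: decreased luciferase signal marks inhibited growth of reporter-expressing P. falciparum in infected red cells (2% hematocrit, 0.05% parasitemia final), exposed to compound two generations (96 h, 37 C, 5% CO2).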
SARS PLP yeast – qHTS of Yeast-based Assay for SARS-CoV PLP; S. cerevisiae expressing SARS-CoV PLpro, growth rescue; Potency, µM (titrated, usually from 32.9 µM), usual class: activators; 330,000 tested, 0.19% active; AID 485353, 2010; calls by dose curve; also: nearly all actives have a fitted effect of over 55% in size
CHX counter – Cycloheximide Counterscreen for Small Molecule Inhibitors of Shiga Toxin | cell reporter, cycloheximide protein synthesis inhibition counterscreen | max response, % | 300,000 tested, 12% active | AID 2314, 2010; in the data active = max response mostly above about 13%, no sharp cut-off; inactive = mostly below about 14%; also: read at 38.3 µM for the half of the compounds with a filed dose
NS1 inh – qHTS Assay for Inhibitors of Influenza NS1 Protein Function; AID 2326, 2010; Potency, µM (titrated, usually from 46.1 µM); 270,000 tested, 0.4% active; calls by dose curve; also: actives are rising curves; nearly all actives have a fitted effect of over 50% in size
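OD600 was taken as the measure of yeast growth restored by compound in an NS1-expressing S. cerevisiae strain. Cells had been washed out of glucose medium and diluted 1:100 into galactose -URA medium, pH 6.0.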
A number is an active result; 0 = inactive; ? = inconclusive; - = no result shown. Most compounds without a hit are left out; they make up all but 21% or so of the library. Unless noted, calls follow the shape of the dose curve; as a rule, active = well fitted inhibition curve with a large enough effect; inconclusive = small, poorly fitted or top-dose-only effect, or another doubt; inactive = no such curve, though single readings can be large or run the other way.

SMILES | Pf growth 48h | Shiga toxin inh | Pf growth 96h | SARS PLP yeast | CHX counter | NS1 inh
CO/N=C/c1ccc(Oc2ccc(C)cc2)nc1 | 0 | 45 | 0 | 0 | 27 | 0
Cc1ccccc1Cn1c(-c2cncs2)nc2ccccc21 | 1.47µM | 0 | 0 | 0 | 0 | 0
CCn1c(=O)c(C(=O)NCc2ccccc2)c(O)c2ccccc21 | ? | 0 | 0 | 0 | 0 | 0
COc1ccc(OCC(=O)NNC(=S)NC(=O)c2ccc(Br)o2)cc1 | 0 | 0 | 0 | 0 | 0 | 0
CCOc1ccc(C(C)=O)cc1Cn1nc(C(=O)O)c2ccccc2c1=O | 0 | 0 | 0 | 0 | 0 | 0
N#C/C(=C\c1ccc(Cl)cc1)c1nc2ccccc2o1 | 0 | 0 | 0 | 0 | 0 | 0
S=c1[nH]nc(CSc2nc3ccccc3s2)n1C1CCCCC1 | 0 | 0 | ? | 0 | 0 | 0
CC1CCCN(CCCNC(=O)C2CCC(CNS(=O)(=O)c3cccc4nsnc34)CC2)C1 (stereo not given) | 0 | 0 | 0 | 0 | 0 | 0
Cc1ccc(NC(=O)NN2CCN(C)CC2)cc1C | 0 | 0 | 0 | 0 | 0 | 0
Ic1ccccc1CN[C@@H]1C2CCN(CC2)[C@@H]1C(c1ccccc1)c1ccccc1 | 2.6µM | - | 2.9µM | - | - | -
Cc1c(NC(=O)Nc2ccc(C(C)(C)C)cc2)c(=O)n(-c2ccccc2)n1C | 0 | 0 | 0 | 0 | 0 | 0
CCCn1c(=O)c(C(=O)NCc2ccncc2)c(O)c2ccccc21 | 0 | 0 | - | 0 | 0 | 0
CCSc1nnc(NC(=O)CCNS(=O)(=O)c2cc(Br)cnc2N)s1 | ? | 0 | 9.3µM | 0 | 0 | 0
CC(C)CCOP(N)(=O)Oc1ccccc1 (stereo not given) | 0 | 0 | 2.08µM | 0 | 0 | 0
Cc1nc2ccccn2c1C(=O)NNC(=O)Nc1cccc(C(F)(F)F)c1 | 0 | 0 | 0 | 0 | 0 | 0
C=CC[N+]1(CC=C)CCOCC1 | 0 | 0 | 0 | 0 | 0 | 0
Nc1c(C(=O)NCCN2CCOCC2)c2nc3ccccc3nc2n1Cc1ccco1 | 9.28µM | 0 | ? | 0 | 0 | 0
C=CCn1c(C)cc(C(=O)COC(=O)C2CC(=O)N(Cc3ccccc3)C2)c1C (stereo not given) | 0 | 0 | 0 | 0 | 12.1 | 0
CCN(CC)CCOC(=O)c1ccc2c(c1)OCCO2 | - | 0 | 0 | 0 | 0 | 0
COc1ccc(Cn2c(-c3ccc(Br)cc3)c[n+]3ccccc23)cc1 | 0.657µM | 48.6 | 0.131µM | 0 | 56.6 | 0
Cc1csc(NC(=O)c2cc3c(s2)CCCC3)n1 | ? | 80.8 | 0 | 0 | 61.5 | 0
CCn1c(=O)c(C(=O)NCc2ccc(F)cc2)c(O)c2ccccc21 | 0 | 0 | 11.7µM | 0 | 0 | 0
Cn1ncc(N=Cc2ccccc2)c1C(=O)Nc1cccc(Cl)c1 | 0 | 0 | 0 | 0 | 0 | 0
COc1ccc(N(CC(=O)N2CCC(C(N)=O)CC2)S(=O)(=O)c2ccccc2)cc1 | 0 | 0 | 0 | 0 | 0 | 0
Cc1cc(C)n2nc(SCC(=O)Nc3ccccc3C)nc2n1 | 0 | 0 | 0 | 0 | 0 | 0
SMILES | Pf growth 48h | Shiga toxin inh | Pf growth 96h | SARS PLP yeast | CHX counter | NS1 inh
O=C(N/N=C/c1ccc2c(c1)OCO2)c1ccc(COc2cccc3cccnc23)cc1 | ? | 81.9 | ? | 0 | 35.7 | 0
CC(C)(C)OC(=O)N[C@@H](Cc1ccccc1)c1nnc(S(=O)(=O)Cc2ccccc2)o1 | 0 | 0 | - | 0 | 0 | 0
CCOC(=O)c1c(C)[nH]c(C)c1S(=O)(=O)NCCN1CCN(c2ccccc2F)CC1 | ? | 0 | 0 | 0 | 0 | 0
COc1ccc(C)cc1S(=O)(=O)N1c2ccc(C)cc2C2CN(C)CCC21 (stereo not given) | ? | - | 10.4µM | 0 | - | -
CN(Cc1cccs1)C(=O)CSc1nc2ccccc2[nH]1 | 0 | 122.5 | 0 | 0 | 47.3 | -
O=c1[nH]c2ccccc2cc1CN(Cc1cccnc1)S(=O)(=O)c1ccc([N+](=O)[O-])cc1 | ? | 0 | 4.7µM | 0 | 0 | 0
CC1(C(=O)NCc2ccc(F)cc2)Oc2ccccc2NC1=O (stereo not given) | 0 | 0 | 0 | 0 | 0 | -
CC(C)c1ccc(NC(=O)NCc2ccc(F)cc2)cc1 | ? | 0 | 0 | 0 | 0 | 0
CCCn1nnc(NC(=O)c2ccccc2Br)n1 | 0 | 48.6 | - | 0 | 0 | 0
COc1ccc(NS(=O)(=O)c2ccc(C)c(C(=O)N3CC(C)OC(C)C3)c2)cc1 (stereo not given) | 0 | - | 0 | 0 | - | -
c1ccc(Cn2c(CNc3nc4ccccc4n3CCN3CCCCC3)nc3ccccc32)cc1 | 4.7µM | 0 | 0 | 0 | 0 | 0
CCOC(=O)c1c(C)[nH]c(C(=O)OCC(=O)N(CC(C)C)c2c(N)n(Cc3ccccc3)c(=O)[nH]c2=O)c1C | ? | - | 0 | - | - | -
COc1ccc(C(=O)N/N=C/c2ccc3cccc(O)c3n2)cc1 | ? | 0 | 0 | 0 | 0 | -
CC(=O)c1ccc(OCC(=O)OCC(=O)Nc2sccc2C(N)=O)cc1 | 0 | - | 0 | 0 | - | -
CC1CCc2nc(NC(=O)CSc3nc4ccccc4o3)sc2C1 (stereo not given) | 0 | 85 | - | 0 | 52 | 0
Cc1cccc(NC(=O)/C(C#N)=C\c2cccnc2)c1 | 0 | 0 | 0 | 0 | 0 | 0
COc1ccc(CNC(=O)N[C@H](C(=O)O)C(C)C)cc1OC | 0 | 0 | 0 | 0 | 0 | 0
CC(=O)Nc1ccc(S(=O)(=O)N(C)CC(=O)Nc2ccc(F)c(F)c2F)cc1 | ? | - | ? | 0 | - | -
Cc1cc(C)nc(/N=C(\N)N2CCc3ccccc32)n1 | 0 | 87.8 | ? | 0 | 33.2 | 0
Cc1ccc(S(=O)(=O)N2CCOCC2)cc1NC(=O)CSc1nc2ccccc2c(=O)n1Cc1ccccc1 | ? | 0 | 5.22µM | ? | 0 | ?
Cc1nc2c(s1)sc1ccccc12 | 0 | 0 | 0 | 0 | 18.9 | 0
CC(C)c1ccc(NC(=O)Nc2cc3sccc3n2C)cc1 | ? | 0 | ? | 0 | 0 | 0
COc1cc(O)oc1C=Nc1ccc(Cl)cc1Cl | ? | 35.3 | 0 | 0 | 27.8 | 0
CC1CCCN(C(C(=O)NC2CCCCC2)c2cc3c(cc2[N+](=O)[O-])OCO3)C1 (stereo not given) | ? | 108 | 0 | 0 | 53 | 0
N#C/C(=C\c1cn(Cc2cccc(F)c2)c2ccccc12)C(=O)NCc1ccco1 | 0 | 28 | 0 | 0 | 25 | 0
O=C(NCCS(=O)(=O)c1ccc(Br)cc1)c1c(F)cccc1F | 0 | 0 | 0 | - | 0 | 0
COc1ccc(-c2noc(-c3ccoc3C)n2)cc1OC | 0 | 0 | 0 | 0 | 0 | 0
COc1ccc(/C(N)=N/OC(=O)c2ccc([N+](=O)[O-])c(C)c2)cc1OC | 0 | 0 | ? | 0 | 0 | 0
COc1ccc(C(=O)NC(=S)Nc2ccc(CN3CCOCC3)cc2)cc1Br | ? | 0 | ? | 0 | 0 | 0
COC(=O)/C=C1\OC(c2ccccc2)=CC1=O | 0 | 0 | 0 | 0 | 0 | 0
